Screens as filed in PubChem BioAssay.
Compounds with a hit are over-represented: about 11% of the library has one in this group of screens.
SW480 rereplic: induces DNA re-replication in SW480 colon adenocarcinoma cells. SW480 DNA re-replication, Hoechst DNA content imaging, 48 h. Potency, µM (doses to about 46.1 µM), without a hit: at the highest dose re-replication activation, actives largely listed as activators. hit rate 1.8% among 340,000. AID 624297; note: potency is the fitted concentration of half-maximal effect; % of control where 0% means no effect; nearly all actives have a fitted effect of over 55% in size
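Image-based DNA-content assay: after two days of treatment, nuclei were labelled with the DNA dye Hoechst and imaged, and hits were compounds raising the count of nuclei showing high fluorescence intensity.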
RORg inh: blocks mouse ROR gamma transcriptional activity | AID 2551 | hit rate 5.4% among 310,000 | Drosophila S2 Gal4-RORgamma UAS-luciferase reporter, 20 h | Potency, µM (doses to about 53.6 µM), for the others: top-dose activity change, negative = inhibition, most hits filed as inhibitors; note: potency is the fitted concentration of half-maximal effect; % is set by controls: 0 for no effect and ±100 for the full control effect; nearly all actives have a fitted effect of over 60% in size
Target sequence (P51450 whole entry, looked up, the tested form may be a part): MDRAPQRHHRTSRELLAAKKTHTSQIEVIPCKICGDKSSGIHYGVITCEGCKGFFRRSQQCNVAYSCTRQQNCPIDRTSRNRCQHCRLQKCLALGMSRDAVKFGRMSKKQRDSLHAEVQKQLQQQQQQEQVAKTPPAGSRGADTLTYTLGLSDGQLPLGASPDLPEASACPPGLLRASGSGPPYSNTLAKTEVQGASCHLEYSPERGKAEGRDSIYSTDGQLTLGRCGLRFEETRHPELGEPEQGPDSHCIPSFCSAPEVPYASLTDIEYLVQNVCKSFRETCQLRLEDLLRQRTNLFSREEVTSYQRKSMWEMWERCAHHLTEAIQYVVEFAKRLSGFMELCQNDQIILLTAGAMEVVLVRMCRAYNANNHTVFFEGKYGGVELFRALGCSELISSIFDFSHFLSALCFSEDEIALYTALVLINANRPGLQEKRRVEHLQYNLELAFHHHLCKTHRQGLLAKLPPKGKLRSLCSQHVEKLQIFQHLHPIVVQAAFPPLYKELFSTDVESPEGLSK
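Schneider cells (Drosophila), stable Gal4 DBD–ROR gamma + UAS-luc; 1 hr cmpd preincubation; Cu2+ induction 700 uM final; 20 hr ambient; luminescence.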
IL-1B inflam inh: blocks inflammasome-driven IL-1 beta release; THP-1 LPS/ATP IL-1B secretion, AlphaLISA, 16 h; stronger effect = lower value; hit rate 4.7% among 360,000; activity change, % at 57.5 µM; in the data active = activity change below about -50%; inconclusive = mostly about -30% to -49%; note: % is set by controls: 0 for no effect and ±100 for the full control effect
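Secreted IL-1B measured by AlphaLISA bead assay after 16 h compound exposure of THP-1 cells; compounds (final up to 57.5 uM) added 1 h before LPS (250 ng/mL) and ATP (1.25 mM) stimulation; lower signal means less secretion.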
MCF10A rereplic: DNA re-replication induction in MCF 10a cells. hit rate 2.9% among 350,000. MCF 10A DNA re-replication, Hoechst nuclear intensity, 48 h. Potency, µM (top dose mostly 46.1 µM), without a hit: at the top dose activity, positive = re-replication, hits mostly activators; note: potency is the fitted concentration of half-maximal effect; % of control where 0% means no effect; nearly all actives have a fitted effect of over 50% in size
VP16 counter: Gal4-VP16 reporter inhibition counter-screen; Drosophila S2 Gal4-VP16 UAS-luciferase, luminescence, 20 h; Potency, µM (doses to about 53.6 µM), for inactives: at the highest dose activity, negative = inhibition, usual class: inhibitors; hit rate 3.5% among 310,000; AID 2546;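 note: Gal4-VP16 expression switched on by copper sulfate through the metallothionein promoter; potency is the fitted concentration of half-maximal effect; % is set by controls: 0 for no effect and ±100 for the full control effect; nearly all actives have a fitted effect of over 50% in size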
* marks the source's active call; other numbers are inactive results; ? = inconclusive; nt = no result given; [ ] = another dose, or the depositor's remark. Unless noted, calls come from the whole dose curve; as a rule, active = well fitted curve in the direction sought with a large enough effect; inconclusive = small, poorly fitted or top-dose-only effect, or another doubt; inactive = no such curve, though single readings can be large; an effect the other way counts as inactive or inconclusive.

SMILES | SW480 rereplic | RORg inh | IL-1B inflam inh | MCF10A rereplic | VP16 counter
CC(=O)NC(c1ccc(F)c(F)c1)c1nc(-c2cccc(F)c2)cs1 (stereo not given) | nt | nt | -16 | nt | nt
Cc1ccc(NC(=O)CSc2nc3ncc(Cl)cc3[nH]2)c(C)c1 | -20% | -30% | -5 | ? | -8%
C=CCNc1nc(-c2sc(NC(=O)C(C)(C)C)nc2C)c(-n2cc(-c3ccccc3)nn2)s1 | nt | nt | -1 | nt | nt
CN(C)CCCN(C(=O)COc1ccccc1)c1nc2ccc(Cl)cc2s1 | ? | -10% | -51* | -10% | -16%
COCCOC(=O)c1[nH]c2c(c1C)C(=O)CC(c1ccc(F)cc1)C2 (stereo not given) | ? | 34% | 62 | ? | -6%
CCCn1nnc(NC(=S)NC(=O)/C=C/c2ccc(Cl)cc2)n1 | -10% | 5µM* | 17 | 2% | -20%
COc1ccc(-n2c(=S)[nH]c3cc(C(=O)Nc4ccccc4OC)ccc3c2=O)cc1 | nt | 1.6µM* | nt | nt | ?
O=C(NC1CCCC1)c1cccc2c1C(=O)c1ccc(/C=C/c3ccccc3)cc1S2(=O)=O | 17% | nt | 33 | 2% | nt
COc1cc(C(=O)OCCCOC(=O)c2cc(OC)c(OC)c(OC)c2)cc(OC)c1OC | 4% | -13% | -1 | -14% | 1%
O=C(Nc1ccc(F)cc1F)c1cc2ccccc2oc1=O | -4% | 0% | 1 | 15% | 2%
CN(C(=O)c1cccc(NC(=O)Cc2cccc([N+](=O)[O-])c2)c1)C1CCCC1 | 0% | nt | nt | 2% | nt
CC(=O)c1ccc(NC(=O)COC(=O)c2c3c(nc4ccccc24)/C(=C\c2cccs2)CCC3)cc1 | 21µM* | ? | -51* | 5.8µM* | ?
CCOc1cccc(CN2CCCC(C(=O)c3cc(Cl)ccc3OC)C2)c1O (stereo not given) | 5% | -8% | -55* | 4% | -2%
CCCCC/C=C\C/C=C\CCCCCCCC(=O)NCCCC(=O)O | nt | -15% | nt | nt | -1%
Clc1ccc(CSc2nnc(-c3c[nH]c4ccccc34)o2)cc1 | 1% | -11% | 3 | 21µM* | 2%
CCc1nc2ccc(C(=O)N(C)CC(=O)Nc3ccc(Cl)c(C(F)(F)F)c3)cc2nc1CC | -7% | nt | -57* | ? | nt
COc1ccc(NC(=O)Oc2ccccc2)cc1Cl | 1% | 0% | -7 | -3% | 5%
CC1CCCN(S(=O)(=O)c2ccc(C(=O)Nc3nnc(-c4ccccn4)o3)cc2)C1 (stereo not given) | 26% | 1.8µM* | 14 | 2% | -2%
Cc1c(CCOC(=O)c2ccccc2)sc[n+]1CC(=O)c1ccc(Br)cc1 | 5% | -27% | -65* | 23% | -19%
Cc1ccccc1Nc1nc(N2CCOCC2)nc(N2CCOCC2)n1 | 21% | -8% | -55* | 1% | -8%
CC(C)C[C@@H](CNCC(=O)[C@H](C)NC(=O)c1[nH]cnc1C(=O)N[C@H](CN)CC(C)C)NC(=O)c1nc[nH]c1C(=O)N[C@@H](C)C(=O)O | 1% | nt | 13 | ? | nt
C=CCNC(=S)N/N=C(\C)c1ccc(OC)cc1 | ? | 0.71µM* | -5 | 8% | 1.1µM*
CCCC(C)(C)C(=O)N1CCC1(C)C(=O)Nc1ccc2c(c1)OCCO2 (stereo not given) | nt | nt | -3 | nt | nt
CCOc1ccc(NC(=S)N(CCN2CCOCC2)Cc2ccc3c(c2)CCCN3CC)cc1 | 3% | 6.3µM* | 0 | 7% | ?
COc1ccccc1C(=O)Nc1ccnn1C1CCN(CCCc2ccccc2)CC1 | -9% | 0% | -2 | 8% | -7%
SMILES | SW480 rereplic | RORg inh | IL-1B inflam inh | MCF10A rereplic | VP16 counter
CC(C)C[C@H]1COc2cccc(N3CCSCC3)c2S(=O)(=O)N1 | nt | nt | 33 | nt | nt
CN(C)CCCNC(=O)c1ccc(-c2nc(-c3ccc(Cl)cc3)cs2)cc1 | 10% | -84% | -97* | ? | ?
CCCOc1ccc(Cc2c(Cl)nc(SC)nc2N(C)C)cc1 | 6% | ? | -26 | 9% | 5µM*
COc1ccccc1[C@@H]1C(c2cccc(C)c2)=NN(c2ccccc2)[C@H]1C(=O)N1CCOC1=O | 15µM* | 11% | -3 | ? | -8%
COc1cc(NC(=O)c2cccs2)c(OC)cc1NC(=O)CCC(=O)Nc1ccc(C)cc1 | ? | -22% | -12 | 21µM* | 0%
CC(=O)OC[C@H]1O[C@@H](O/N=C2/[C@H]3O[C@@H]3[C@@H](O)[C@H]3[C@H]2CCn2c(=O)n(-c4ccccc4)c(=O)n23)[C@H](OC(C)=O)[C@@H](OC(C)=O)[C@@H]1OC(C)=O | nt | 8%[10 µM] | nt | nt | -1%[10 µM]
COC1CC(=O)C2OC(c3ccccc3)OCC2O1 (stereo not given) | nt | nt | -17 | nt | nt
Cc1cccc([C@H]2[C@@H]3C=CCC[C@@]3(C)C(=O)N2Cc2ccccc2)c1 | nt | 43% | nt | nt | 21%
COC(=O)C1=C(CCc2ccccc2)NC(=O)NC1c1ccc(Cl)cc1 (stereo not given) | 6% | nt | -52* | -2% | nt
O=C(CSc1nnc(-c2ccccc2O)o1)N1CCc2ccccc2C1 | ? | 10µM* | -4 | ? | ?
COc1cccc(C(=O)NNC(=O)C(=O)Nc2ccc(OC)cc2OC)c1 | 6% | 14µM* | 6 | 13% | 1%
Cc1ccc(NC(=O)CSCC(=O)NC2(C)CCS(=O)(=O)C2)cc1 (stereo not given) | -24% | nt | 7 | 9% | nt
O=C(Nc1ccccc1Cl)OCC#CCOC(=O)Nc1ccccc1Cl | nt | nt | 7 | nt | nt
O=C1c2ccccc2CCC12OC2c1ccncc1 (stereo not given) | nt | nt | -20 | nt | nt
CN(C)c1ccc(/C=N/NC(=O)Cn2nnc3ccccc32)cc1 | -11% | 20% | 32 | -2% | 11%
CCOC(=O)C1=C(N)Oc2ccc3ccccc3c2C1c1ccc(O)cc1 (stereo not given) | 1% | 44% | -12 | 18µM* | -4%
COC(=O)NC/C=C\c1nc(CCCO)co1 | nt | 7%[10 µM] | nt | nt | -10%[10 µM]
COc1ccc(SN=C2C(C)=CC(=O)C=C2C)cc1 | ? | 7% | ? | 26µM* | 2%
COc1cccc2c(SCC(=O)N/N=C/c3ccc(O)cc3O)cc(C)nc12 | 7.3µM* | ? | -88* | 15µM* | 2%
CC(C)(C)NC(=O)c1ccc2c(c1)N(CC(=O)N1CCCCC1)C(=O)C(C)(C)O2 | -2% | 0% | 27 | 0% | -4%
CCC(C)c1ccccc1N1CC(C(=O)NCCc2ccc(OC)c(OC)c2)CC1=O (stereo not given) | -43% | nt | 2 | -2% | nt
Cc1ccc(NC(=S)N=Nc2c(O)n(C)c3ccc(S(=O)(=O)N4CCOCC4)cc23)cc1 | 9% | 0.71µM* | -6 | ? | 1µM*
CS/C(=C\[N+](=O)[O-])Nc1ccc(F)cc1 | -1% | -16% | 0 | 5% | -2%
CC1(C(=O)NS(=O)(=O)Cc2cccc(Cl)c2)CCN1C(=O)C1(c2ccc(Cl)cc2)CCC1 (stereo not given) | nt | nt | -10 | nt | nt
COCCN(C(=O)c1ccc(C)c(S(=O)(=O)N2CCOCC2)c1)c1c(N)n(CC(C)C)c(=O)[nH]c1=O | 6% | nt | 9 | 3% | nt
O=c1/c(=C\c2ccc(O)cc2)sc2n1C(c1ccccc1)C(c1ccccc1)=NN=2 (stereo not given) | ? | ? | -65* | 7.3µM* | -11%
